Reference: PubChem BioAssay (Tox21)
Values joined by “and” are separate entries in the source; they are usually repeats but may differ in a detail not shown here. Identical values can stand only once. Unmarked numbers belong to inactive results. Results filed as inconclusive are left out. Entries that show only a call come without a potency. Active and inactive are the calls of the source. Unless noted, the call rests on the fitted dose curve; in most records, active means well fitted curve in the direction sought with a large enough effect in the repeat runs; inconclusive means weak or mixed curves; inactive means no such curve, though single readings can be large; an effect the other way counts as inactive or inconclusive.

system: not listed separately; assay: qHTS assay to identify small molecule antagonists of the androgen receptor (AR) signaling pathway - cell viability counter screen (AID 743033; further: nearly all actives have a fitted effect of over 45% in size; further: potency means the concentration at half of the fitted maximal effect); settings: AR-bla HEK293 viability, CellTiter-Glo luminescence, 16 h; series mostly up to 58.5 µM

Structure (SMILES)	Potency
COC1=CC(=O)O[C@@H](/C=C/c2ccc3c(c2)OCO3)C1	inactive
CN[C@@H](C)[C@H](O)c1ccccc1	inactive
O=S(=O)(c1ccccc1)c1ccccc1	inactive
OCC1CO1 (stereo not given)	inactive
C[N+]1(CCF)[C@@H]2CC[C@H]1CC(OC(=O)C(O)(c1ccccc1)c1ccccc1)C2 (stereo not given in full)	inactive
CC(C)(c1ccccc1)c1cc(-n2nc3ccccc3n2)c(O)c(C(C)(C)c2ccccc2)c1	inactive
C[N+](C)(C)CC1CO1 (stereo not given)	inactive
CCCCC(CC)COC(=O)c1c(Br)c(Br)c(Br)c(Br)c1C(=O)OCC(CC)CCCC (stereo not given)	inactive
C=CC(=O)NC(C)(C)CC(C)=O	inactive
OCCCl	inactive
CCC(C)(C)O	inactive
c1ccc2c(c1)-c1cccc3cccc-2c13	inactive
CC(Oc1cccc(Cl)c1)C(=O)O (stereo not given)	inactive
CC[N+]1(C)CCCC(OC(=O)C(O)(c2ccccc2)c2ccccc2)C1 (stereo not given)	inactive
CCCCNC(=O)OCC#CI	12.2 µM (active) and 19.5 µM (active)
COc1ccc2c(c1OC)C(=O)O[C@H]2[C@@H]1c2cc3c(cc2CCN1C)OCO3	inactive

Structure (SMILES)	Potency
CCCN(CCC)C(=O)Cc1c(-c2ccc(Cl)cc2)nc2ccc(Cl)cn12	inactive
CCOC(=O)NC(O)C(Cl)(Cl)Cl (stereo not given)	inactive
c1ccc2sc(SNC3CCCCC3)nc2c1	inactive
C[C@]12CC[C@H]3[C@@H](CCC4=CC(=O)CC[C@@H]43)[C@@H]1CC[C@@H]2OC(=O)CCc1ccccc1	inactive
CON(C)C(=O)Nc1ccc(Cl)cc1	inactive
CCCSP(=S)(OCC)Oc1ccc(SC)cc1 (stereo not given)	inactive
O=C(CCl)CCl	inactive
O=CC=O	inactive
SCc1ccccc1	inactive
N#CC(C#N)=C(C#N)C#N	inactive
CCc1ccccc1N	inactive
COc1cc(C[C@@H](C)N)c(OC)cc1Br	inactive
C=CCc1ccc(OC(=O)Cc2ccccc2)c(OC)c1	inactive
[Cl-].[Cl-].[Hg+2]	9.52 µM (active) and 1.54 µM (active) and 9.77 µM (active)
CC1(C)CC(=O)CC(C)(C)N1[O]	inactive

target: Androgen receptor (Homo sapiens) (UniProt P10275); assay: qHTS assay to identify small molecule antagonists of the androgen receptor (AR) signaling pathway (AID 743035; active means well fitted inhibition curve with a large enough effect in the signal ratio in the repeat runs, not every such curve was filed as active; the % refers to the signal ratio; further: potency means the concentration at half of the fitted maximal effect); settings: HEK293 AR-UAS-bla, R1881-stimulated, beta-lactamase FRET, 16 h; series mostly up to 58.5 µM
Sequence (P10275 whole entry, looked up): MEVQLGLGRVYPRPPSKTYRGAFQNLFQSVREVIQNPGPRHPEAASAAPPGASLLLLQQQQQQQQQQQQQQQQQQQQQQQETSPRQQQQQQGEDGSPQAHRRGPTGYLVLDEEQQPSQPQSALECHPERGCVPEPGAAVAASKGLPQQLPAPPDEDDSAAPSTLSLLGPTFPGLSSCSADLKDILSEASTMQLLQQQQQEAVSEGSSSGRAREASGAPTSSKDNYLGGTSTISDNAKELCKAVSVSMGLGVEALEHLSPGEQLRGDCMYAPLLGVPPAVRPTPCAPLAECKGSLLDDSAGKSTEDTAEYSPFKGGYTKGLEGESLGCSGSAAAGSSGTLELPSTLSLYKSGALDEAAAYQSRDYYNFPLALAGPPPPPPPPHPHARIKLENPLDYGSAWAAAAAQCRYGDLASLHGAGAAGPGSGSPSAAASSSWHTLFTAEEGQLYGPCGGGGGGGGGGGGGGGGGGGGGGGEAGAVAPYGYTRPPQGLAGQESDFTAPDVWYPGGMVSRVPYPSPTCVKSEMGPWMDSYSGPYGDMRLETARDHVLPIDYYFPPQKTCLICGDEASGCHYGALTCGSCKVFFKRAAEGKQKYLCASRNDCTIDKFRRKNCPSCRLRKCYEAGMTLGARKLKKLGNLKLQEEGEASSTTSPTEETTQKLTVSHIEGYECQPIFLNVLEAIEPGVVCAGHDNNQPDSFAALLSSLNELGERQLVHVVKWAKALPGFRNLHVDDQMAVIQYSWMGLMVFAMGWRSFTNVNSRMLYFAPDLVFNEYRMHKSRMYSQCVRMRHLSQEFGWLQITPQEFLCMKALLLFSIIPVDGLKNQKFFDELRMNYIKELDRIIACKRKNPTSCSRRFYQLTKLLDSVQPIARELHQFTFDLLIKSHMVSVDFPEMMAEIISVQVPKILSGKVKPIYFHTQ
Outline: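 HEK293 cells stably carrying UAS-beta-lactamase reporter, 2,000/well, given compounds plus R1881 agonist and incubated 16 h at 37C. LiveBLAzer B/G FRET substrate then added for 2 h at room temperature before fluorescence reading.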

Structure (SMILES)	Potency
C[N+](C)(C)CC1CO1 (stereo not given)	inactive
COc1ccc2c(c1OC)C(=O)O[C@H]2[C@@H]1c2cc3c(cc2CCN1C)OCO3	inactive
O=P(OCC(Br)CBr)(OCC(Br)CBr)OCC(Br)CBr (stereo not given)	14 µM (active)
O=CC=O	inactive
CC(=O)NNc1ccccc1	inactive

target: Androgen receptor (Homo sapiens) (UniProt P10275); assay: qHTS assay to identify small molecule agonists of the androgen receptor (AR) signaling pathway (AID 743036; active means well fitted activation curve with a large enough effect in the signal ratio in the repeat runs, with a control signal flat, not every such curve was filed as active; the % refers to the signal ratio); settings: HEK293 AR-UAS-bla GripTite, beta-lactamase FRET ratio, 16 h; series mostly up to 62.4 µM
Outline: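 In this Tox21 qHTS, 2,000 HEK293 AR-bla cells per well were incubated with compounds for 16 h at 37C and 5% CO2. Fluorescence intensity was recorded 2 h after adding LiveBLAzer B/G FRET substrate at room temperature.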

Structure (SMILES)	Potency
C[N+](C)(C)CC1CO1 (stereo not given)	inactive
COc1ccc2c(c1OC)C(=O)O[C@H]2[C@@H]1c2cc3c(cc2CCN1C)OCO3	inactive
O=P(OCC(Br)CBr)(OCC(Br)CBr)OCC(Br)CBr (stereo not given)	inactive
O=CC=O	inactive
CC(=O)NNc1ccccc1	inactive

target: Androgen receptor (Homo sapiens) (UniProt P10275); assay: qHTS assay to identify small molecule agonists of the androgen receptor (AR) signaling pathway using the MDA cell line (AID 743040; further: nearly all actives have a fitted effect of over 20% in size); settings: MDA-kb2 AR-luc cells, MMTV luciferase, 16 h; activity change: at 70.3 µM (top of the series), stronger effect = higher value
Outline: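 After a 5 h incubation at 37C and 0% CO2, MDA-kb2 reporter cells were dosed with compounds in DMSO and kept 16 h under the same conditions. Luciferase activity was then read as luminescence with ONE-Glo.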

Structure (SMILES)	Potency
C[N+](C)(C)CC1CO1 (stereo not given)	inactive
COP(=O)(OC)OC(Br)C(Cl)(Cl)Br (stereo not given)	inactive
COc1ccc2c(c1OC)C(=O)O[C@H]2[C@@H]1c2cc3c(cc2CCN1C)OCO3	inactive
O=P(OCC(Br)CBr)(OCC(Br)CBr)OCC(Br)CBr (stereo not given)	inactive
O=CC=O	inactive
CC(=O)NNc1ccccc1	inactive

system: not listed separately; assay: qHTS assay to identify small molecule antagonists of the androgen receptor (AR) signaling pathway using the MDA cell line - cell viability counter screen (AID 743041; further: nearly all actives have a fitted effect of over 45% in size; further: potency means the concentration at half of the fitted maximal effect); settings: MDA-kb2 viability, CellTiter-Fluor, 16 h, cells co-treated with R1881 androgen agonist; series mostly up to 70.3 µM
Outline: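 R1881-driven MDA-kb2 AR-luc cells, 3,000/well, were dosed with library compounds for 16 h; cell health came from CellTiter-Fluor fluorescence in the reporter wells.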

Structure (SMILES)	Potency	viability change, negative = cytotoxic
COC1=CC(=O)O[C@@H](/C=C/c2ccc3c(c2)OCO3)C1	inactive	
CN[C@@H](C)[C@H](O)c1ccccc1	inactive	
CCCCCCCCCCCCN=C(N)N		-10.3% [at 3.79 µM]
O=S(=O)(c1ccccc1)c1ccccc1	inactive	
OCC1CO1 (stereo not given)	inactive	
C[N+]1(CCF)[C@@H]2CC[C@H]1CC(OC(=O)C(O)(c1ccccc1)c1ccccc1)C2 (stereo not given in full)	inactive	
CC(C)(c1ccccc1)c1cc(-n2nc3ccccc3n2)c(O)c(C(C)(C)c2ccccc2)c1	inactive	
C[N+](C)(C)CC1CO1 (stereo not given)	inactive	
CCCCC(CC)COC(=O)c1c(Br)c(Br)c(Br)c(Br)c1C(=O)OCC(CC)CCCC (stereo not given)	inactive	
CCCCCCCCCCCCN(C)C	inactive	
C=CC(=O)NC(C)(C)CC(C)=O	inactive	
OCCCl	inactive	
CCC(C)(C)O	inactive	
COP(=O)(OC)OC(Br)C(Cl)(Cl)Br (stereo not given)	inactive	
c1ccc2c(c1)-c1cccc3cccc-2c13	inactive	
C=CCOC(=O)C(C)(C)OC(=O)c1cc(-n2c(=O)cc(C(F)(F)F)n(C)c2=O)ccc1Cl	inactive	
CC(Oc1cccc(Cl)c1)C(=O)O (stereo not given)	inactive	
CC[N+]1(C)CCCC(OC(=O)C(O)(c2ccccc2)c2ccccc2)C1 (stereo not given)	inactive	
CCCCNC(=O)OCC#CI	60.8 µM (active)	

Structure (SMILES)	Potency	viability change, negative = cytotoxic
COc1ccc2c(c1OC)C(=O)O[C@H]2[C@@H]1c2cc3c(cc2CCN1C)OCO3	inactive	
CCCN(CCC)C(=O)Cc1c(-c2ccc(Cl)cc2)nc2ccc(Cl)cn12	inactive	
CCOC(=O)NC(O)C(Cl)(Cl)Cl (stereo not given)	inactive	
c1ccc2sc(SNC3CCCCC3)nc2c1	inactive	
C[C@]12CC[C@H]3[C@@H](CCC4=CC(=O)CC[C@@H]43)[C@@H]1CC[C@@H]2OC(=O)CCc1ccccc1	inactive	
O=P(OCC(Br)CBr)(OCC(Br)CBr)OCC(Br)CBr (stereo not given)	inactive	
O=[N+]([O-])/C=C/c1ccccc1	inactive	
CON(C)C(=O)Nc1ccc(Cl)cc1	inactive	
CCCSP(=S)(OCC)Oc1ccc(SC)cc1 (stereo not given)	inactive	
O=C(CCl)CCl	inactive	
O=CC=O	inactive	
SCc1ccccc1	inactive	
N#CC(C#N)=C(C#N)C#N	inactive	
CCc1ccccc1N	inactive	
COc1cc(C[C@@H](C)N)c(OC)cc1Br	inactive	
C=CCc1ccc(OC(=O)Cc2ccccc2)c(OC)c1	inactive	
CC(=O)NNc1ccccc1	inactive	
[Cl-].[Cl-].[Hg+2]	24.8 µM (active) and 54.2 µM (active) and 61.1 µM (active)	
CC1(C)CC(=O)CC(C)(C)N1[O]	inactive	
